Results on 111 compounds are retold here after PubChem BioAssay AID651597 (National Center for Advancing Translational Sciences (NCATS), 2012).

Each structure is given as a SMILES string. Among all 1,100 compounds or so, about 390 (35%) were called active. Inconclusive results (about 30%) are left out. The list shows a part of the results. A number with no mark means an inactive call. Calls come from the whole dose curve; as a rule, active = well fitted inhibition curve with a large enough effect; inconclusive = small, poorly fitted or top-dose-only effect; inactive = flat fitted curve, though single readings scatter.
% is set by controls: 0 for no effect and ±100 for the full control effect; potency is the fitted concentration of half-maximal effect.

This test addresses Luciferin 4-monooxygenase (Photinus pyralis) (UniProt P08659). Briefly: qHTS of Nrf2 Activators: Hit Validation in Secondary FLuc Assay. Note: nearly all actives have a fitted effect of over 65% in size. The settings on record: firefly luciferase inhibition counter-screen, luminescence; series mostly up to 57.5 µM; activity, negative = inhibition: at the top concentration. The essentials: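 Counter-screen on purified firefly luciferase with ATP and D-luciferin at Km concentrations; compounds flagged if they inhibit the enzyme, indicating possible reporter stabilization rather than ARE activation.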
Background: Quantitative high-throughput screening tests each substance at several concentrations.
Turning to `COc1cc(/C=N/Nc2ccccn2)cc(OC)c1O`, the Potency was 2.13 µM (active).
Consider `Cc1sc2ncnc(NCc3ccco3)c2c1C`, for which the “activity, negative = inhibition” value was -16.7%.
On to `Fc1ccc(Nc2nc3ccccc3n3cnnc23)c(F)c1`, for which the “activity, negative = inhibition” value is 6.09%.
With `CCn1c(=NC(=O)c2ccco2)sc2cccc(F)c21`, the Potency is 6.01 µM (active).
Consider `O=C1C=C(C#Cc2ccccc2)C[C@@H](c2ccc(F)cc2)C1`, for which the “activity, negative = inhibition” value was -5.22%.
As for `O=C(CCS(=O)(=O)c1ccccc1)Nc1nc2ccc(F)cc2s1`, the “activity, negative = inhibition” value is -26%.
Take `O=C(Nc1ccc2c(c1)C(=O)NC2=O)c1cccc(C(F)(F)F)c1`: the “activity, negative = inhibition” value was 1.88%.
Regarding `O=[N+]([O-])c1cccc(-c2nnc(-c3ccccc3)o2)c1`, the Potency is 2.39 µM (active).
Turning to `CNc1nc(N)c([N+](=O)[O-])c(Nc2cccc(Cl)c2)n1`, the “activity, negative = inhibition” value is 5.42%.
Regarding `O=C(Nc1ccccn1)c1csc2c1CCCC2`, the Potency was 3.01 µM (active).
The same measure, in the same setting: with `COc1ccccc1NC(=O)C(=O)Nc1ccccn1` the figure was 1.69 µM (active).
`O=C(N/N=C/C(Br)=C/c1ccccc1)c1ccc([N+](=O)[O-])cc1`: the “activity, negative = inhibition” value is -28.9%.
On the same count and under the same terms, with `O=[N+]([O-])c1cc(Cl)cc2c1nc(NCCO)c1ccccc12` the figure was -5.22%; with `O=[N+]([O-])c1cncc([N+](=O)[O-])c1Nc1cccc(O)c1`, 6.84%.
Turning to `O=C(NCC1CCCO1)c1ccc([N+](=O)[O-])o1` (stereo unspecified), the “activity, negative = inhibition” value was -0.921%.
Consider `CCCS(=O)(=O)c1nc(S(=O)(=O)c2ccc(C)cc2)c(N2CC(C)OC(C)C2)s1` (stereo unspecified), for which the “activity, negative = inhibition” value was -1.58%.
On the same count and under the same terms, with `N#Cc1sc2nc(-c3ccccc3)cc(C(F)(F)F)c2c1N` the figure was -16.1%.
In the case of `O=C(Nc1nc(=O)c2ccccc2s1)c1ccccc1`, the Potency is 1.07 µM (active).
In the case of `Cc1ccc(O)c(NC(=O)c2cccc(NC(=O)c3ccco3)c2)c1`, the Potency was 12 µM (active).
Take `CC1(O)c2ccccc2C(=O)N1CCc1ccccc1F` (stereo unspecified): the Potency was 6.75 µM (active).
On to `O=Cc1c(Sc2ccccn2)nc2ccccn2c1=O`, for which the “activity, negative = inhibition” value is -11%.
Still for that read-out and setting: with `COc1ccc(N(CCCN2C(=O)c3cccc4cccc(c34)C2=O)C(=O)c2cccc(OC)c2)cc1` the figure was 4.49%.
As to `Cc1nc(NC(=O)c2ccc(Br)o2)ccc1Br`, the Potency is 9.53 µM (active).
On to `FC(F)(F)c1cc(-c2ccco2)nc(NCc2ccco2)n1`, for which the “activity, negative = inhibition” value is -29.3%.
`CCn1ncc(Br)c1C(=O)Nc1cc([N+](=O)[O-])ccc1C`: the “activity, negative = inhibition” value is -0.338%.
For the compound `C/C(=N\Nc1ccc2nncn2n1)c1ccc(Cl)s1`, the “activity, negative = inhibition” value was -3.88%.
In the case of `COc1cc(/C=N/Nc2nc3ccccc3s2)ccc1OC(=O)c1ccccc1F`, the Potency is 5.36 µM (active).
`Cc1[nH]c2ccccc2c1N=Nc1ccccc1C(=O)O`: the Potency is 8.49 µM (active).
Take `COc1ccc(Cl)cc1C(=O)O/N=C(\N)c1ccc(Cl)cc1`: the Potency is 9.53 µM (active).
With `N#Cc1ccccc1N/C=C/C(=O)c1ccc(Cl)cc1`, the Potency was 0.12 µM (active).
On the same count and under the same terms, with `Brc1ccccc1C1N=C(c2ccccc2)NO1` (stereo unspecified) the figure was 1.35 µM (active); with `CN(N=Cc1ccccc1O)c1ccc2ccccc2n1`, 0.849 µM (active).
As to `O=C(OCC(=O)N1CCCC1)c1cc([N+](=O)[O-])ccc1Cl`, the “activity, negative = inhibition” value was -1.21%.
Regarding `CCOC(=O)N1CCc2c(sc3c2C(=O)NC(c2ccccc2)N3)C1` (stereo unspecified), the Potency was 6.75 µM (active).
Same read-out and setting: with `COc1cc2c(cc1NC(=O)c1ccco1)CCCC2` the figure was 7.57 µM (active).
Consider `Clc1cccc(Cc2c(-c3ccco3)nc3c4ccccc4ccn23)c1`, for which the Potency is 1.9 µM (active).
Turning to `O=[N+]([O-])c1cc(-c2nc(-c3ccccc3)no2)ccc1NCc1cccnc1`, the Potency was 4.78 µM (active).
As for `CC1Oc2ccccc2OC1C(=O)Nc1ccccn1` (stereo unspecified), the “activity, negative = inhibition” value is -0.195%.
Still for that read-out and setting: with `CCc1nc(Nc2cccc(F)c2)c2oc3ccccc3c2n1` the figure was -22.6%.
For `CCOC(=O)Cc1csc(NC(=O)/C=C/c2ccco2)n1`, the Potency was 4.26 µM (active).
In the case of `COC(=O)c1ccsc1NC(=O)CSc1nnnn1Cc1ccccc1`, the “activity, negative = inhibition” value was -14.3%.
Take `COc1ccccc1Cc1c(-c2ccco2)nc2c3ccccc3ccn12`: the Potency was 0.301 µM (active).
Regarding `N/C(=N\OC(=O)c1ccco1)c1cccc(Br)c1`, the Potency is 2.39 µM (active).
With `N#Cc1c(-c2ccco2)cc(-c2ccc(F)cc2)nc1N`, the Potency was 5.36 µM (active).
Still for that read-out and setting: with `Nc1ccccc1C=C1Cc2ccccc2C1=O` the figure was 0.426 µM (active).
Regarding `O=[N+]([O-])c1ccc(Cl)cc1C=NNc1ccccn1`, the “activity, negative = inhibition” value is -18.3%.
As to `CCOCCCNC(=O)c1ccc(-n2c(-c3ccccc3)cc3c2CCC(C)C3)cc1` (stereo unspecified), the “activity, negative = inhibition” value is 7.91%.
In the case of `O=C(/C=C/Nc1ccc(F)c(Cl)c1)c1ccco1`, the Potency is 1.69 µM (active).
In the case of `COc1ccc(OC)c(NC(=O)C(C#N)=Cc2ccco2)c1`, the Potency is 9.53 µM (active).
The same measure, in the same setting: with `COc1ccc(Cc2c(-c3ccccc3)nc3c4ccccc4ccn23)c(C)c1` the figure was 3.01 µM (active); with `Cc1ccc(S(=O)(=O)/N=C(/NNC(=O)c2cccc(Cl)c2)c2ccccc2)cc1`, 5.36 µM (active); with `Cc1ccc(-c2nc(NCc3ccco3)c3ccccc3n2)cc1`, 10.7 µM (active).
For the compound `O=C(CCCCCCC(=O)Nc1ccccc1)NO`, the “activity, negative = inhibition” value was -18.5%.
On the same count and under the same terms, with `O=C(CSc1cccc[n+]1[O-])Nc1cc([N+](=O)[O-])ccc1Cl` the figure was -5.19%.
For `Cn1c(=O)oc2cc(NC(=O)CCl)ccc21`, the “activity, negative = inhibition” value is 6.28%.
As for `Oc1ccc2ccccc2c1/C=C/c1ccc2c(Br)cc(Br)c(O)c2n1`, the Potency is 10.7 µM (active).
The same measure, in the same setting: with `O=C(CSc1ncnc2sc3c(c12)CCCC3)c1ccco1` the figure was 2.69 µM (active).
As for `Cc1ccc2cc3c(NC(=O)c4ccco4)nn(C)c3nc2c1`, the Potency is 12 µM (active).
Consider `Cc1ccc(C(=O)OCc2c(C)noc2C)cc1NC(=O)c1ccco1`, for which the “activity, negative = inhibition” value was 1.47%.
For the compound `N#Cc1cccn1-c1nccc(-c2cccs2)n1`, the Potency is 12 µM (active).
In the case of `S=c1[nH]nc(-c2ccco2)n1/N=C/c1ccccc1`, the “activity, negative = inhibition” value was -27.4%.
On to `COc1ccc2[nH]c3c(NCc4ccco4)ncnc3c2c1`, for which the Potency is 4.78 µM (active).
Consider `COCCN(C(=O)COC(=O)/C=C/c1ccccc1Cl)c1c(N)n(Cc2ccccc2)c(=O)[nH]c1=O`, for which the “activity, negative = inhibition” value was 3.75%.
As to `Cc1cc2c(cc1C)N(C(=O)CCl)CC(=O)N2`, the “activity, negative = inhibition” value is -9.54%.
The same measure, in the same setting: with `Nn1c(-c2ccccc2)nc2cc(Cl)ccc2c1=O` the figure was -1.21%.
For `c1ccc(-c2nnc(-c3ccccc3)o2)cc1`, the Potency is 1.9 µM (active).
Same read-out and setting: with `Cc1cccc2cc3c(nc12)-c1ccccc1C3=O` the figure was 10.7 µM (active).
Turning to `CC(=NNC(=O)CSc1nc2ccccc2o1)c1ccco1`, the “activity, negative = inhibition” value is 1.42%.
With `Oc1c(-c2cc(-c3ccco3)[nH]n2)ccc2ccccc12`, the Potency was 0.953 µM (active).
For `S=c1[nH]nc(-c2ccco2)n1/N=C/C(Cl)=C/c1ccccc1`, the Potency is 13.5 µM (active).
With `O=C(CSc1ccc(-c2ccco2)nn1)N1CCCCCC1`, the Potency was 16.9 µM (active).
For the compound `COc1cc(Cl)cc(/C=C/c2ccc3cccc(O)c3n2)c1OC`, the Potency was 9.53 µM (active).
Turning to `Cc1ccsc1/C=N/N=C1\C(=O)Nc2ccccc21`, the Potency was 3.38 µM (active).
In the case of `O=C(COC(=O)/C=C/c1ccco1)NCc1ccccc1Cl`, the “activity, negative = inhibition” value is -23.7%.
Regarding `O=C(/C=C/c1cccs1)c1ccco1`, the Potency was 9.53 µM (active).
Regarding `CS(=O)(=O)N1CCN(c2ccccc2NC(=O)c2ccc([N+](=O)[O-])o2)CC1`, the “activity, negative = inhibition” value is 3.04%.
The same measure, in the same setting: with `CCOc1c(Br)cc(C(N)=O)cc1OCc1ccccc1` the figure was 0.994%.
`C/C(=N\NC(=O)c1c[nH]c2ccccc12)c1ccco1`: the Potency was 7.57 µM (active).
Turning to `CN1CCN(c2sc(S(C)(=O)=O)nc2S(=O)(=O)c2ccc(Cl)cc2)CC1`, the “activity, negative = inhibition” value is -0.708%.
Same read-out and setting: with `N#C/C(=C\C=C\c1ccccc1[N+](=O)[O-])C(=O)NC1CCCCC1` the figure was -27.7%.
For the compound `Cc1sc(NC(=S)NC(=O)c2ccccc2)c(C#N)c1C`, the Potency was 12 µM (active).
The same measure, in the same setting: with `Cc1csc(NC(=S)NC(=O)c2ccccc2)n1` the figure was 2.13 µM (active); with `S=c1[nH]nc(COc2ccccc2)n1/N=C/C(Cl)=C/c1ccccc1`, 19 µM (active).
Same read-out and setting: with `N#C/C(=C(/O)c1ccco1)c1nc2ccccc2[nH]1` the figure was 3.79 µM (active).
`COC(=O)c1sccc1NC(=O)c1ccccc1`: the “activity, negative = inhibition” value is -5%.
On to `O=C1C(=C2CCc3ccccc32)Cc2ccccc21`, for which the Potency is 0.301 µM (active).
For `c1ccc(-c2noc(-c3cccnc3)n2)cc1`, the Potency is 3.01 µM (active).
For the compound `C=C(NC(=O)C(=C)NC(=O)c1csc(C2=NC3c4csc(n4)C4NC(=O)c5csc(n5)C(C(C)(O)C(C)O)NC(=O)C5CSC(=N5)/C(=C/C)NC(=O)C(C(C)O)NC(=O)c5csc(n5)C3(CC2)NC(=O)C(C)NC(=O)C(=C)NC(=O)C(=C)NC(=O)C(C(C)C)NC2C=Cc3c(C(C)O)cc(nc3C2O)C(=O)OC4C)n1)C(N)=O` (stereo unspecified), the Potency was 7.57 µM (active).
In the case of `CCOC(=O)c1c(NC(=O)/C=C/c2ccc(C)o2)sc(C)c1C`, the Potency is 13.5 µM (active).
For the compound `Brc1cc(Cc2nnc(-c3ccccc3)o2)c(Br)s1`, the “activity, negative = inhibition” value was -2.05%.
Take `O=C(Nc1ncc2c(n1)-c1ccccc1CC2)c1cccs1`: the Potency was 10.7 µM (active).
Consider `Cc1ccc2c(N)c(C(=O)c3ccccc3)sc2n1`, for which the Potency is 9.53 µM (active).
For `O=C(NC(=S)Nc1cc(C(F)(F)F)ccc1Cl)c1ccccc1`, the “activity, negative = inhibition” value was -18.4%.
As to `CC(C)Nc1ccc(-c2nc(-c3ccco3)no2)cc1[N+](=O)[O-]`, the Potency is 0.213 µM (active).
For `Nc1ccc(S(=O)(=O)Nc2nccc(/C=C/c3cccc(Br)c3)n2)cc1`, the “activity, negative = inhibition” value was -23.3%.
In the case of `Cc1ccc2nc(/C(C#N)=C\c3ccc([N+](=O)[O-])o3)[nH]c2c1`, the Potency is 8.49 µM (active).
As for `COc1ccc(Nc2nc(C)nc3sc4c(c23)CCC4)cc1O`, the “activity, negative = inhibition” value is -21.5%.
For `Cc1cc(C)c(C#N)c(SCC(=O)c2cccs2)n1`, the Potency is 12 µM (active).
On to `O=C(NC(=S)Nc1ccc(Br)cn1)c1cccs1`, for which the Potency was 0.19 µM (active).
Take `O=C(Nc1ccccc1C(=O)N/N=C/c1ccco1)c1ccc(F)cc1`: the Potency was 4.78 µM (active).
`O=C(c1ccc(S(=O)(=O)Cc2ccccc2Cl)c([N+](=O)[O-])c1)N1CCOCC1`: the “activity, negative = inhibition” value was -6.47%.
Regarding `O=C(NNC(=O)C12CC3CC(CC(C3)C1)C2)c1cccc([N+](=O)[O-])c1`, the “activity, negative = inhibition” value is -24.4%.
Take `Cc1csc(NC(=O)c2cc(-c3ccco3)nc3ccccc23)n1`: the Potency was 5.36 µM (active).
For `CCC(CC)c1nnc(NC(=O)/C=C/c2ccco2)s1`, the “activity, negative = inhibition” value is -1.49%.
`O=C(N=Nc1c(O)[nH]c2ccccc12)c1ccco1`: the Potency was 3.01 µM (active).
For `CS(=O)(=O)c1nc(S(=O)(=O)c2ccc(Cl)cc2)c(N2CCC3(CC2)OCCO3)s1`, the “activity, negative = inhibition” value was -1.6%.
For `Cc1cc(C)cc(NC(=O)/C=C/c2ccc([N+](=O)[O-])s2)c1`, the “activity, negative = inhibition” value is 1.91%.
Still for that read-out and setting: with `COc1ccc(NC(=O)C2CC(=O)N/C(=N/N=C/c3ccco3)S2)cc1` (stereo unspecified) the figure was -14.5%.
For `Cc1ccc(/C=C/C(=O)Nc2ccc([N+](=O)[O-])c(NC(=O)/C=C/c3ccc(C)o3)c2)o1`, the Potency was 1.2 µM (active).
In the case of `FC(F)(F)c1cc(-c2cccs2)nc(NCc2ccco2)n1`, the “activity, negative = inhibition” value was -2%.
For the compound `CCOc1ccc(Br)cc1-c1noc(-c2cccs2)n1`, the “activity, negative = inhibition” value is -20.8%.
